Screens (PubChem BioAssay)
Sampled rows, rich in hits. Any-hit rate of the full collection: about 4.1%.
DAX1 inh-1 – DAX1 (NR0B1) inhibitors, primary screen, cell-based, HEK293, Gal4-DAX1, luciferase luminescence. Nuclear receptor subfamily 0 group B member 1 (Homo sapiens), P51843. HEK293 Gal4-DAX1 luciferase reporter. inhibition, % at 6.75 µM. AID 504766, 2011. hit rate 0.99% among 340,000;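 active = inhibition above the mean over all tested compounds plus 3 SD, cut at about 4.2% in these data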;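 note: 0% = DAX1-transfected cells with DMSO and 100% = empty-vector control cells with DMSO; inhibition shows as a rise in luminescence from relieved DAX1 repression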
Target sequence (P51843 207-470 limits assumed): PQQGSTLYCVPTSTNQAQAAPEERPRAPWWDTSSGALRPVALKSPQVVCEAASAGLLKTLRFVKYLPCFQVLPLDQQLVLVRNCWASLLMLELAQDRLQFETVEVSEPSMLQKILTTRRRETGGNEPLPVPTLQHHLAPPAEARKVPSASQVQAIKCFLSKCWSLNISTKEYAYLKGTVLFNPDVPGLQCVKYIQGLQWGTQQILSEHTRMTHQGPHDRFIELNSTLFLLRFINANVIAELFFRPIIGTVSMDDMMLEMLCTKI
ssDAF-12 act – S. stercoralis DAF-12 nuclear receptor activators, primary screen, cell-based, luminescence, HEK293, GRIP1 co-expression, lit1-tk-luc. Nuclear hormone receptor DAF-12 (Strongyloides stercoralis). HEK293 ssDAF-12/GRIP1 lit1-tk-luc reporter; % of 3 µM dafachronic acid response. activation, % at 6.8 µM. hit rate 1% among 370,000. AID 652126, 2013;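 active = activation above the mean over all tested compounds plus 3 SD, cut at about 0.9% in these data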;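 note: 0% = DMSO-only wells and 100% = 3 µM delta7-dafachronic acid wells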
DAX1 inh-2 – DAX1 (NR0B1) inhibitors on StAR promoter, primary screen, cell-based, luminescence, SF-1 (NR5A1), full-length DAX-1; HEK293T StAR-luciferase reporter, SF-1/DAX-1 repression relief; inhibition, % at 6.8 µM; hit rate 1.1% among 370,000; AID 652010, 2013;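 active = inhibition above the mean over all tested compounds plus 3 SD, cut at about 3.6% in these data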;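 note: 0% = DAX-1 cells with DMSO and 100% = cells lacking DAX-1 with DMSO; higher inhibition means more luminescence from relief of DAX-1 repression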
PolyA inh – polyadenylation inhibitors in yeast reporter cells, primary screen, luminescence, S. cerevisiae | S. cerevisiae SKY197-pL101 polyadenylation reporter, beta-gal luminescence; efflux-impaired pdr1/pdr3 knockout yeast; score 100 = 6 SD above DMSO | activity score, % at 12 µM | hit rate 0.02% among 300,000;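 active = lowest replicate activity score at least 50, where 100 means six control SD above control mean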;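 note: yeast exposed to compound for 9 h at 30 °C; higher score means more reporter readthrough which indicates perturbed polyadenylation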
hgDAF12 agonist – H. glycines DAF-12 receptor agonists, primary screen, cell-based, luminescence, HEK293, GAL4 fusion, UAS-luciferase. Nuclear hormone receptor DAF-12 (Heterodera glycines), GAL4 fusion. HEK293 GAL4-hgDAF12 UAS-luciferase reporter, agonist luminescence; normalized to butyrate control. activation, % at 6.8 µM. hit rate 1.8% among 370,000. AID 687014, 2013;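 active = activation above a cutoff set at the mean of all screened compounds plus 3 SD, cut at about 10% in these data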;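 note: 0% = DMSO wells and 100% = sodium butyrate wells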
hcDAF-12 act – H. contortus DAF-12 nuclear receptor activators, primary screen, cell-based, luminescence, HEK293, lit1-tk-luc reporter | HEK293 hcDAF-12 lit1-tk-luc reporter; 0% DMSO, 100% Δ7-dafachronic acid | activation, % at 6.8 µM | hit rate 1.4% among 370,000;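 active = activation above the mean of all tested compounds plus 3 SD, cut at about 5.5% in these data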;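 note: 100% = response to 3 µM Δ7-dafachronic acid high control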
LXR ag – LXR agonists, Gal4 luciferase reporter, confirmation, counter-screen for hcDAF-12 agonist project, cell-based, luminescence, HEK293, H. contortus campaign | 3,400 tested, under 10 active | HEK293 Gal4-LXR tk-luc reporter, 24 h; normalized: DMSO 0%, positive control 100% | activation, % at 6.8 µM | shares compounds with hcDAF-12 act;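 active = mean percent activation of the reporter above a cutoff set as the average over tested compounds plus their standard deviation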
Target sequence (P55055 whole entry, looked up, the tested form may be a part): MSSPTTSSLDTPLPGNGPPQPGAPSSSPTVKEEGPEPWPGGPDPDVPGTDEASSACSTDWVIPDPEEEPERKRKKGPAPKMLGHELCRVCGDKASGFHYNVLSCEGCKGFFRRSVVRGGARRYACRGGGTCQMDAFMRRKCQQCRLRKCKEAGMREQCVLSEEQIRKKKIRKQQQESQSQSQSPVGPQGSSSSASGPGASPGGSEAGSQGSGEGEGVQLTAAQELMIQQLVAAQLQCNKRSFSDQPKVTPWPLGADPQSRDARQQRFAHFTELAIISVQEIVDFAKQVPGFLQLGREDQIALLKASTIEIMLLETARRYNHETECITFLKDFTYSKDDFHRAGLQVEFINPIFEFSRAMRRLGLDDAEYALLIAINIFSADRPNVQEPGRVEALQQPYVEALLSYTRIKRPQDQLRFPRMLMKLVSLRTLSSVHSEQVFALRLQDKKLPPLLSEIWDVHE
hcDAF12 ag – H. contortus DAF-12 receptor agonists, confirmation, cell-based, luminescence, HEK293, lit1-tk-luc, triplicate. shares compounds with hcDAF-12 act. activation, % at 6.8 µM. HEK293 hcDAF-12 lit1-tk-luc reporter; % of Δ7-dafachronic acid response. hit rate 61% among 3,400;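 active = mean activation across triplicate tests above the threshold derived from the earlier primary screen, cut at about 5.5% in these data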;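 note: 0% = DMSO only wells and 100% = 3 µM Δ7-dafachronic acid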
* hit, by the source's call; ! = not confirmed by another sample.

How did O=C(N[C@H](C(=O)N1CCC[C@H]1C(=O)NCCc1ccccc1Cl)c1ccccc1)C1CCCC1 do in these assays?
ssDAF-12 act: -1.4; DAX1 inh-2: -1.0; hgDAF12 agonist: 2.0; hcDAF-12 act: -2.0

How did COc1cccc(C2=Nc3cccc4cccc(c34)N2)c1 do in these assays?
DAX1 inh-1: 1.4; ssDAF-12 act: 0.7; DAX1 inh-2: 0.0; PolyA inh: inconclusive; hgDAF12 agonist: -1.6; hcDAF-12 act: 11.4*; LXR ag: -0.3; hcDAF12 ag: 1.4

What do the screens show for `CC(C)(C)NC(=O)COC(=O)c1ccc(Cl)cc1O`?
DAX1 inh-1: 0.5; ssDAF-12 act: -1.2; DAX1 inh-2: 0.1; PolyA inh: 9.8; hgDAF12 agonist: -3.0; hcDAF-12 act: -0.3

What do the screens show for `COc1ccccc1OCCOc1ccc(/C=C2/C(=N)N3OC(C)=CC3=NC2=O)cc1OC`?
DAX1 inh-1: -1.0; ssDAF-12 act: -1.1; DAX1 inh-2: -1.1; PolyA inh: 3.1; hgDAF12 agonist: 5.1; hcDAF-12 act: 7.3*; LXR ag: -0.7; hcDAF12 ag: -3.3

Results for COC(=O)c1[nH]c2ccccc2c1NC(=O)Oc1ccccc1 ?
DAX1 inh-1: 3.0; ssDAF-12 act: 0.5; DAX1 inh-2: 1.4; PolyA inh: 12.9; hgDAF12 agonist: 5.9; hcDAF-12 act: 8.4*; LXR ag: 0.2; hcDAF12 ag: 7.4*

Results for Cc1ccc2nc(Br)c3c(c2c1)OC(CBr)C3 (centres undefined) ?
DAX1 inh-1: -0.6; ssDAF-12 act: -2.0; DAX1 inh-2: 0.0; PolyA inh: -14.5; hgDAF12 agonist: 0.8; hcDAF-12 act: 7.4*; LXR ag: -0.2; hcDAF12 ag: 0.0

What do the screens show for `Cc1ccnc2ccc(-c3nc4ccccc4o3)cc12`?
DAX1 inh-1: 2.5; ssDAF-12 act: 1.0*; DAX1 inh-2: 1.4; hgDAF12 agonist: 12.9*; hcDAF-12 act: 7.8*; LXR ag: 1.2; hcDAF12 ag: 12.0*

What do the screens show for `CC(=O)Nc1nc2ccccc2n1Cc1ccc(Cl)cc1`?
DAX1 inh-1: 1.3; ssDAF-12 act: -1.1; DAX1 inh-2: -1.3; PolyA inh: -6.6; hgDAF12 agonist: 0.1; hcDAF-12 act: -1.1

What do the screens show for `S=C(Nc1ccc(I)cc1)OC1CCC12CCC(c1ccccc1)CC2` (centres undefined)?
ssDAF-12 act: -1.4; DAX1 inh-2: -0.7; hgDAF12 agonist: 0.3; hcDAF-12 act: 0.4

How did COC(=O)c1sccc1NC(=O)c1ccc(C(C)C)cc1 do in these assays?
DAX1 inh-1: 1.2; ssDAF-12 act: 0.2; DAX1 inh-2: 0.3; PolyA inh: 0.2; hgDAF12 agonist: 4.0; hcDAF-12 act: 7.1*; LXR ag: 0.2; hcDAF12 ag: 6.8*

How did Nc1ccc2oc(-c3ccccn3)nc2c1 do in these assays?
DAX1 inh-1: 1.8; ssDAF-12 act: -0.5; DAX1 inh-2: 0.7; PolyA inh: -3.5; hgDAF12 agonist: 4.6; hcDAF-12 act: 1.6

What do the screens show for `COc1ccc(-c2cn3ccccc3n2)cc1OC`?
DAX1 inh-1: 2.3; ssDAF-12 act: 3.1*; DAX1 inh-2: 1.6; PolyA inh: -59.0; hgDAF12 agonist: 10.8*; hcDAF-12 act: 12.6*; LXR ag: 0.6; hcDAF12 ag: 12.9*

Results for NC(=O)c1ncn([C@@H]2O[C@H](C(=O)N[C@H](Cc3ccccc3)C(=O)N3CCN(CC(=O)Nc4ccccn4)CC3)[C@@H](O)[C@H]2O)n1 ?
ssDAF-12 act: -0.8; DAX1 inh-2: -0.1; hgDAF12 agonist: 2.1; hcDAF-12 act: -0.5

Results for Nc1ccc(C2=Nc3cccc4cccc(c34)N2)cc1 ?
DAX1 inh-1: 0.8; ssDAF-12 act: -0.2; DAX1 inh-2: -0.4; PolyA inh: 18.2; hgDAF12 agonist: -1.6; hcDAF-12 act: 5.3

Results for COC(=O)c1sc(-c2ccc(C(C)(C)C)cc2)cc1NC(=O)c1ccccc1C(=O)O ?
DAX1 inh-1: 3.2; ssDAF-12 act: 1.5*; DAX1 inh-2: 2.4; PolyA inh: -11.5; hgDAF12 agonist: 12.1*; hcDAF-12 act: 6.8*; LXR ag: -0.1; hcDAF12 ag: -0.3

What do the screens show for `Cc1c(CC(=O)N[C@H](C(=O)O)C(C)C)c(=O)oc2cc3c(cc12)CCC(C)(C)O3`?
DAX1 inh-1: 0.1; ssDAF-12 act: -0.2; DAX1 inh-2: 1.6; PolyA inh: 18.3; hgDAF12 agonist: 7.5; hcDAF-12 act: 6.9*; LXR ag: 0.9; hcDAF12 ag: 6.6*

How did Cc1sc(NC(=O)c2cccs2)c(C(N)=O)c1C do in these assays?
DAX1 inh-1: 0.8; ssDAF-12 act: -0.1; DAX1 inh-2: 1.2; PolyA inh: 4.3; hgDAF12 agonist: 9.2; hcDAF-12 act: 8.5*; LXR ag: 0.2; hcDAF12 ag: 6.2*

What do the screens show for `C=CCN(CC=C)C[C@@H]1CSCCS(=O)(=O)N1`?
ssDAF-12 act: -0.1; DAX1 inh-2: 0.9; hgDAF12 agonist: -0.1; hcDAF-12 act: 0.0

What do the screens show for `Cc1ccccc1NC(=O)c1sc(Cl)nc1C`?
DAX1 inh-1: -0.6; ssDAF-12 act: -1.6; DAX1 inh-2: -0.1; PolyA inh: -2.5; hgDAF12 agonist: -0.4; hcDAF-12 act: -1.8

How did COCCN(C(=S)Nc1ccccc1C)C(C)c1ccco1 (centres undefined) do in these assays?
DAX1 inh-1: 1.8; ssDAF-12 act: -0.1; DAX1 inh-2: 0.2; PolyA inh: -14.1; hgDAF12 agonist: -2.3; hcDAF-12 act: -0.8

What do the screens show for `COc1ccc(Cl)cc1NC(=O)COC(=O)c1ccc(Cl)nc1`?
DAX1 inh-1: -0.3; ssDAF-12 act: 0.6; DAX1 inh-2: -0.4; hgDAF12 agonist: 5.4; hcDAF-12 act: 6.7*; LXR ag: -0.2; hcDAF12 ag: 2.0
